Rows were chosen to be rich in hits. Some 7% of all compounds tested hit in one or more screens of this group.
USP28 block – inhibitors of human USP28 deubiquitinase; 47,000 tested, 3% active; Q96RU2; inhibition, % at 25 µM; purified USP28, Ub-rhodamine cleavage fluorescence, 30 min
Target sequence (Q96RU2 whole entry, looked up): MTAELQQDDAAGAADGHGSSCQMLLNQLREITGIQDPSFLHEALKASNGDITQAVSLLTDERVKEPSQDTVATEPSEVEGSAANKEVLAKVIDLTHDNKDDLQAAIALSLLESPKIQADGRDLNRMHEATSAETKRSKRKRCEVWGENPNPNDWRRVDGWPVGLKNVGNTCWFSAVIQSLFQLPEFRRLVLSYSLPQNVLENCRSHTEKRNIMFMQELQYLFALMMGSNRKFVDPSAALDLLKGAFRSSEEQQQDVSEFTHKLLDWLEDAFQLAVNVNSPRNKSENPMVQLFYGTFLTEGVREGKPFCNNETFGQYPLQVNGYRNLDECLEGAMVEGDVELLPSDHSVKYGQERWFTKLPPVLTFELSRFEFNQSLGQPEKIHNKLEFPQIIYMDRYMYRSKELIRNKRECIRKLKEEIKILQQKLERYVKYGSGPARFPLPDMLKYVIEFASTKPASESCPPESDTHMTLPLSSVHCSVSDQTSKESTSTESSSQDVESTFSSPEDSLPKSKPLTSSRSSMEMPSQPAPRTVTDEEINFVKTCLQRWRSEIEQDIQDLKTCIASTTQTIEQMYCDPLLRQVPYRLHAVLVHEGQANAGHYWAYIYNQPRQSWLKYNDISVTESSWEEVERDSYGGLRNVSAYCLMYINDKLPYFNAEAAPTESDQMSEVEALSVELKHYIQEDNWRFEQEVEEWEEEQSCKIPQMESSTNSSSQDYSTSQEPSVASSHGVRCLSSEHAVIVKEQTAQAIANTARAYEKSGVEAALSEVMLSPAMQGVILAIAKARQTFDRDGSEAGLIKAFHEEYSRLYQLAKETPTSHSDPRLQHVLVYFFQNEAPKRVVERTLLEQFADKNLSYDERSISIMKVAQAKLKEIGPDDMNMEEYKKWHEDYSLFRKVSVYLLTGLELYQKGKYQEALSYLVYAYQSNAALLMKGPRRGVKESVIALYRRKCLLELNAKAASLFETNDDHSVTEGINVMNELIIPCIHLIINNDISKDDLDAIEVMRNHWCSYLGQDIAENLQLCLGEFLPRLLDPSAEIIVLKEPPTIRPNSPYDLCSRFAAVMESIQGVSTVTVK
USP30 block – blocks human USP30 ubiquitin-rhodamine cleavage. Q70CQ3. purified USP30, Ub-rhodamine cleavage fluorescence. inhibition, % at 25 µM. 47,000 tested, 5.3% active. AID 1645860
Numbers stand for hits. Rule as the data show it: active = inhibition above about 30%; inactive = the rest.

How did O=C(Nc1cccc(Cl)c1)c1cc(CN2CCCC2)on1 do in these assays?
USP28 block: inactive; USP30 block: inactive

How did CCOc1ccc(Nc2cc(C(=O)NCCC3=CCCCC3)c3ccccc3n2)cc1 do in these assays?
USP28 block: inactive; USP30 block: 31.8

What do the screens show for `Cc1c(C(=O)Nc2ccccc2C#N)nnn1-c1ccc2noc(-c3ccccc3)c2c1`?
USP28 block: inactive; USP30 block: inactive

Results for COc1cc(C2CC(=O)Nc3nc(-c4ccccc4)[nH]c(=O)c32)cc(OC)c1O (stereo not given) ?
USP28 block: 65; USP30 block: 66

Results for O=C(COc1ccc(F)cc1)Oc1ccc(-n2cnnn2)cc1 ?
USP28 block: inactive; USP30 block: 30.4

What do the screens show for `Cc1cccc(-n2ccnc(SCC(=O)Nc3ccc(Cl)cc3F)c2=O)c1`?
USP28 block: 38; USP30 block: 49

What do the screens show for `Cc1nc2nc(SCC(=O)NCc3ccc4c(c3)OCO4)nn2c(C)c1Cc1ccccc1Cl`?
USP28 block: inactive; USP30 block: inactive

What do the screens show for `O=C(COc1cccc2ccc(N3CCC(Cc4ccccc4)CC3)nc12)Nc1cccc(Cl)c1`?
USP28 block: inactive; USP30 block: inactive

What do the screens show for `O=C1NC2(CCc3ccccc31)CCN(C(=O)c1ccc(F)cc1)C2` (stereo not given)?
USP28 block: inactive; USP30 block: inactive

What do the screens show for `CCOc1ccccc1NC(=O)C(OC(=O)c1ccc(OCC(=O)Nc2ccc(OC)cc2)c(OC)c1)c1ccccc1` (stereo not given)?
USP28 block: inactive; USP30 block: inactive

Results for Cc1ccc(Cn2c(=O)c3ccccc3n3c(CCC(=O)NCCN4CCOCC4)nnc23)cc1 ?
USP28 block: inactive; USP30 block: inactive

What do the screens show for `O=C(CN1C(=O)c2ccccc2OC(c2ccccc2)C1=O)c1ccc(Cl)cc1` (stereo not given)?
USP28 block: inactive; USP30 block: inactive

How did CCCNC(=O)c1cc(OCc2ccc(C)cc2)nc2ccccc12 do in these assays?
USP28 block: inactive; USP30 block: inactive

How did CC(C)(C)CC(=O)N1CCC(c2nc3c(nnn3Cc3c(F)cccc3Cl)c(=O)[nH]2)CC1 do in these assays?
USP28 block: inactive; USP30 block: inactive

How did CCOc1ccccc1NC(=O)c1nc(C2CCC2)oc1C do in these assays?
USP28 block: inactive; USP30 block: inactive

How did Cc1cccc(-n2cc(-c3ccccc3)c3c(NCc4ccccn4)ncnc32)c1 do in these assays?
USP28 block: inactive; USP30 block: inactive

Results for CC(C)[C@@H](C(=O)Nc1ccc2c(c1)OCCO2)n1c(=O)[nH]c2ccccc2c1=O ?
USP28 block: inactive; USP30 block: inactive

Results for Cn1cc(C(=O)NCc2ccc3c(c2)OCO3)c(S(=O)(=O)N2CCCCCC2)n1 ?
USP28 block: inactive; USP30 block: inactive

Results for N#Cc1c(SCCO)nc(N2CCCC2)c2c1CCCC2 ?
USP28 block: 61.5; USP30 block: inactive

Results for Cc1cccc(NC(=O)Cn2c(N3CCOCC3)nc3cc(C)n(C)c3c2=O)c1 ?
USP28 block: inactive; USP30 block: 61

How did O=C(NC[C@@H]1C[C@@H](Oc2ccccc2)[C@H](O)[C@H]1N1CCOCC1)c1cccnc1 do in these assays?
USP28 block: inactive; USP30 block: inactive

Results for Cc1scc2nc(C(=O)Nc3ccc4c(c3)OCO4)nc(N3CCOCC3)c12 ?
USP28 block: 32; USP30 block: inactive

What do the screens show for `CCCN1Cc2cccc(C(=O)NCc3ccc(OC)cc3)c2C1=O`?
USP28 block: inactive; USP30 block: inactive

How did Cc1ccc(OCc2nc3ccccc3n2C(C)c2ccccc2)cc1 (stereo not given) do in these assays?
USP28 block: inactive; USP30 block: 34

What do the screens show for `COc1ccccc1NC(=O)c1cccc(N2CCCN(Cc3ccccc3C)C2=O)c1`?
USP28 block: inactive; USP30 block: inactive

How did COC(=O)c1ccc(Cn2cnc3ccc(Br)cc3c2=O)o1 do in these assays?
USP28 block: 79.9; USP30 block: inactive

What do the screens show for `O=C(O)CC1(CC(=O)NCc2cccc(Cl)c2)CCCCC1`?
USP28 block: inactive; USP30 block: inactive

How did COc1ccc(-c2cc(C(=O)N3CCN(c4ccc(N5CCOCC5)nn4)CC3)[nH]n2)cc1 do in these assays?
USP28 block: 32; USP30 block: inactive

Results for O=C(Nc1cccc(OC(=O)c2ccc3c(c2)OCO3)c1)c1ccccc1 ?
USP28 block: inactive; USP30 block: inactive

Results for O=C(Nc1ccccn1)C1CC(=O)N(c2ccc(Cl)cc2)C1 (stereo not given) ?
USP28 block: inactive; USP30 block: inactive

Results for Cc1ccccc1-c1nc(SCC(=O)N2CCCC2)c2c(=O)n(C)c(=O)n(C)c2n1 ?
USP28 block: inactive; USP30 block: 43

How did Cn1c(CN2CCCC2Cn2cccn2)nnc1C1CC1 (stereo not given) do in these assays?
USP28 block: inactive; USP30 block: inactive

What do the screens show for `Cc1ccc(-n2c(=O)c3c4c(sc3n3c(SCC(=O)c5ccccc5)nnc23)CN(C)CC4)cc1`?
USP28 block: inactive; USP30 block: inactive
